BoNT A protease: BoNT A light chain protease inhibition | multiplex microsphere protease substrate cleavage, flow cytometry | inhibition, % at 10 µM | 360,000 compounds, 0.17% hits
BoNT-F LC inh: inhibitors of Botulinum neurotoxin F light chain protease; Multiplex microsphere protease cleavage assay, flow cytometry; inhibition, % at 10 µM; AID 588497; 360,000 compounds, 0.22% hits; in the data active = inhibition above about 35%, passing the limit was not always enough; inconclusive = no clear call, values can overlap the other calls
Anthrax LF prot: anthrax lethal factor protease inhibition; 360,000 compounds, 0.12% hits; P15917; inhibition, % at 10 µM; multiplex microsphere protease cleavage assay, LF
Target sequence (P15917 whole entry, looked up): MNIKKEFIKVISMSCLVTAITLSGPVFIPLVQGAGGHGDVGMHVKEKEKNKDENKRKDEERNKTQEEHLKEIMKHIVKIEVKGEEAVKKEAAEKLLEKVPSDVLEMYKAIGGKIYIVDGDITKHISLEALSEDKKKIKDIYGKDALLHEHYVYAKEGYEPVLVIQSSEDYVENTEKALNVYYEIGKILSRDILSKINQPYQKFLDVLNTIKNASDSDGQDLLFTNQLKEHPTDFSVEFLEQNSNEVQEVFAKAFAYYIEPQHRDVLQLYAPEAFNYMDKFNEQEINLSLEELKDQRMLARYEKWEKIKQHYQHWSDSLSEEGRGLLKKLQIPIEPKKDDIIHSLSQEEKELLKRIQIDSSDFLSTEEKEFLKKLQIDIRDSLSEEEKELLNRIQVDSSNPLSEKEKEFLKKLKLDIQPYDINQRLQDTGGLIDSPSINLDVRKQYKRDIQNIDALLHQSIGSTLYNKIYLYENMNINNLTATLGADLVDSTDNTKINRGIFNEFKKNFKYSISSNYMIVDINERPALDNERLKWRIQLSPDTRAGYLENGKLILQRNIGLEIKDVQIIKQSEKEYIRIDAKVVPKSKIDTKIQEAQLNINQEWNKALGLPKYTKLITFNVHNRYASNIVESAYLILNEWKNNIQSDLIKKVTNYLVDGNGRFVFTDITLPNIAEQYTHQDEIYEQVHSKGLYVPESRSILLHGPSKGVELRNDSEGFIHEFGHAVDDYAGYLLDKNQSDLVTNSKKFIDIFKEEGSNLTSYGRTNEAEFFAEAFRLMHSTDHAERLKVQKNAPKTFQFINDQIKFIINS
Autofluor counter: counter-screen for toxin protease inhibitors: compound fluorescence | compound autofluorescence counterscreen, microsphere flow cytometry; hits give high values | 360,000 compounds, 3.1% hits | fluorescence intensity (no concentration beside the values); in the data active = fluorescence intensity above about 16000; inconclusive = no clear call, values can overlap the other calls
Of the large screens only hits and unclear results are named; the others gave an inactive call. Rows were chosen to be rich in hits. Some 3.5% of all compounds tested hit in one or more screens of this group. Rule as the data show it, unless noted: active = inhibition above about 30%; inconclusive = no clear call, values can overlap the other calls; inactive = below that.

Cc1ccc(C)c(S(=O)(=O)N2CCN(c3nc(-c4cccnc4)nc4ccccc34)CC2)c1	Autofluor counter inconclusive
S=c1[nH]nc(CSc2nc3ccccc3s2)n1Cc1ccccc1	none
Cc1nc(Sc2ccccc2)c(C#N)c(C)c1[N+](=O)[O-]	BoNT-F LC inh inconclusive, Anthrax LF prot 30
Cc1cccc(NC(=O)[C@@H]2CCCN2C(=O)OC(C)(C)C)c1C	none
O=C(NCCO)c1nc(C(=O)c2ccc(Cl)cc2)c2ccccc2n1	none
CN(C)c1nc(N(C)C)c2cnn(C)c2n1	none
O=C(CN1CCC(NC(=O)C2CCCCC2)CC1)Nc1ccccc1	none
CC1=CC(C)(C)N2C(=O)C3(SCC(=O)N3c3ccc(O)cc3)c3cc(C)cc1c32 (configuration not stated)	Autofluor counter 20630
CCNc1nc(N2CCCCC2)nc(-n2nnc(C(=O)OCC)c2C)n1	BoNT A protease inconclusive, Autofluor counter 23587
Cc1cc(=O)n2c(nc3ccccc32)[nH]1	Autofluor counter 24029
O=C(Nc1ccccc1C(=O)O)c1cccc(NS(=O)(=O)c2ccc(Br)cc2)c1	none
CCCn1c(=O)c(C(=O)NCCc2ccc(OC)cc2)c(O)c2ccccc21	BoNT-F LC inh inconclusive
Cc1cccc(-c2nc(=S)c3c(n2Cc2ccco2)CCCC3)c1	Autofluor counter 22703
CN1CCN(C(=O)c2cccn(Cc3cccc(Cl)c3)c2=O)CC1	BoNT-F LC inh inconclusive
COc1ccc(OC)c(S(=O)(=O)NC2CCCCC2)c1	Autofluor counter 22696
S=c1[nH]nc(C2CCCCC2)n1/N=C/c1cccs1	BoNT A protease inconclusive, Autofluor counter 23451
Cc1cc(OCC(=O)Nc2ccncc2)cc(C)c1Cl	none
CCN(CC)c1ccc(NC(=O)c2ccc(Br)o2)c(C)c1	Autofluor counter 20876
S=C(NC1CCCCC1)N1CCN(c2ncccn2)CC1	none
C=CCn1c(SCCOC)nc2c1c(=O)[nH]c(=O)n2C	none
CCN(CC)C(=O)C1=C(C)NC(=O)NC1c1c(F)cccc1Cl (configuration not stated)	Autofluor counter 16958
COc1ccccc1NC(=O)N1CCN(c2cc(-c3ccccc3)nc3ncnn23)CC1	BoNT A protease inconclusive, Autofluor counter 22826
O=C(NCCc1ccccc1)C(c1cccs1)N(C(=O)c1csnn1)C1CC1 (configuration not stated)	BoNT A protease inconclusive, Autofluor counter 20245
COc1ccc(NC(=O)Nc2ccc(N(C)C)cc2)cc1	Autofluor counter 18854
Nc1cc(=O)[nH]c(SCC(=O)Nc2ccc(F)c(Cl)c2)n1	Autofluor counter 21150
CC1CCN(C(=O)C(=O)c2cn(CC(=O)N3CCCCCC3)c3ccccc23)CC1	BoNT A protease 37, Anthrax LF prot 38
O=C(/C=C/c1ccccc1)N1CCN(C(=O)c2ccco2)CC1	none
N#Cc1sc2nc(-c3cccs3)cc(-c3ccc(Cl)cc3)c2c1N	BoNT A protease inconclusive, Autofluor counter 16199
COc1ccc(C(=O)Nc2ccc3c(c2)nc(CCNC(C)=O)n3C)cc1	Autofluor counter 20535
CSc1nsc(NN)n1	none
Cc1ccc(NC(=O)C2CCN(S(=O)(=O)c3ccc4c(c3)OCCO4)CC2)c(O)c1	none
CCCCNc1oc(-c2cccs2)nc1S(=O)(=O)c1ccccc1	Autofluor counter 22130
CN(C)c1oc(-c2ccccc2)nc1C#N	Autofluor counter 22791
Cn1cc(C(=O)NCCN2CCN(c3cccc(Cl)c3)CC2)c2c3ccccc3n(C)c2c1=O	Autofluor counter 23347
COc1ccc(OC)c(Nc2nc(-c3cccc([N+](=O)[O-])c3)nc3ccccc23)c1	Autofluor counter 25968
O=C(NCc1ccccc1Cl)c1ccc2nc([C@@H]3O[C@H](CO)[C@@H](O)[C@H]3O)[nH]c2c1	none
Cc1cccc(-n2nnnc2SCC(=O)c2cc(C)n(CC3CCCO3)c2C)c1 (configuration not stated)	none
S=c1[nH]nc(C2CCCCC2)n1/N=C/c1ccccc1Cl	BoNT-F LC inh inconclusive
CCOC(=O)C(C)Sc1nnc2n1C(C)(C)Cc1ccccc1-2 (configuration not stated)	BoNT A protease inconclusive, Autofluor counter 24062
Cc1cc(CC(C)C)n(-c2nc3ccccc3c(=O)n2OCc2ccccc2)n1	BoNT A protease inconclusive, Autofluor counter 23326
Cc1ccc(OCCSc2nnc(-c3cccs3)n2C)cc1	BoNT A protease inconclusive, Autofluor counter 20327
CCS(=O)(=O)N1Cc2ccccc2CC1C(=O)Nc1ccc(C)cc1 (configuration not stated)	Autofluor counter 22120
COc1ccc(C(C(=O)NC2CCCC2)N(Cc2cccnc2)C(=O)c2snc(C(N)=O)c2N)cc1 (configuration not stated)	none
CCN(CC(=O)Nc1ccc(Br)cc1)C(=O)c1nc2nc(C)cc(C)n2n1	none
COc1cccc(-c2csc(N3CCN(C(=O)Nc4ccccc4OC)CC3)n2)c1	BoNT A protease inconclusive, Autofluor counter 21006
CC(=O)N(Cc1ccccc1)Cc1nc2sc(C)c(C)c2c(=O)[nH]1	none
CC(C)Nc1nc(NC(C)C)nc(C(N)=O)n1	Autofluor counter 16247
COc1ccc(NC(=O)N2CCn3c2nc2ccccc23)cc1	Autofluor counter 19709
CCN1CCCC1CNC(=O)C1CCN(Cc2nc(-c3cccc(Br)c3)oc2C)CC1 (configuration not stated)	Autofluor counter 18142
Cc1cccn2c(=O)c(C=O)c(N3CCCCCC3)nc12	Autofluor counter 19642
CCOC(=O)C1CCCN(CC(=O)Nc2c(C(=O)OC)[nH]c3ccc(Br)cc23)C1 (configuration not stated)	none
Nc1ccc(C(O)(C(F)(F)F)C(F)(F)F)cc1	Autofluor counter 16402
Cc1ccn(CCSCC(=O)O)n1	BoNT A protease inconclusive, Autofluor counter 22249
Cc1nc(SCC(=O)NCc2ccc3c(c2)OCO3)c(C#N)c2c1CCCC2	none
Cc1nonc1NC(=O)CSc1nnc(N)s1	none
Cn1c(C(=O)NCc2cccnc2)cc2sc(Cl)cc21	Autofluor counter 20564
CNC(=S)NNC(=O)c1sccc1C	none
C/C(=C1/SC(=S)N(CCC(=O)O)C1=O)c1ccc(O)cc1	none
Cc1cc(Cn2nnnc2-c2ccncc2)cc(C)c1O	none
Cc1cc(NC(=O)CSc2nc3sc4c(c3c(=O)n2C)CCCC4)no1	Autofluor counter 17695

High-throughput results (PubChem BioAssay)
